Data taken from PubChem BioAssay (NCI).
The panel holds about 83,000 compounds, 20% with a hit somewhere; the sample as a whole holds those more often.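 A percent growth of 40 corresponds to 60% growth inhibition; 0 means no net growth; -100 means all cells died. Active threshold: below 10.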 A number with no mark means an inactive call. Calls of active or inactive are those of the source.

Assays:
Assay in all cases: NCI-60 one-dose screen, 48 h (100 = growth as untreated, 0 = no growth, -100 = all killed)
Settings in all cases: 10 µM unless noted
T-47D breast = system: T-47D breast
BT-549 breast = system: BT-549 breast
MDA-MB-435 melanoma = system: MDA-MB-435 melanoma
SW-620 colon = system: SW-620 colon
MCF7 breast = system: MCF7 breast
HCT-116 colon = system: HCT-116 colon
HCC-2998 colon = system: HCC-2998 colon
KM12 colon = system: KM12 colon

SMILES	growth (T-47D breast)	growth (BT-549 breast)	growth (MDA-MB-435 melanoma)	growth (SW-620 colon)	growth (MCF7 breast)	growth (HCT-116 colon)	growth (HCC-2998 colon)	growth (KM12 colon)
O=C(Nc1nc2ccc(C(=O)N3CCN(/C=C/c4ccccc4)CC3)cc2s1)c1ccc(NCCc2ccccc2)c([N+](=O)[O-])c1	43.2%	71.9%	55.8%	4.25% (active)	16%	11.2%	76.9%	53.5%
CC(=O)N1N=C(c2ccc(Nc3nc(Nc4ccccc4)nc(Nc4ccccc4)n3)cc2)CC1c1cccc([N+](=O)[O-])c1 (stereo not given)	66.4%	111%	96.1%	94.9%	91.4%	95.5%	103%	129%
N=C(N)c1ccc(-c2ccc(-c3ccc(Cl)c(Cl)c3)s2)nc1	56.2%	87.5%	10.8%	-56.6% (active)	-64.6% (active)	-50.8% (active)	-61.9% (active)	-74.6% (active)
Cc1sc2nc(NCCc3c[nH]c4ccc(Cl)cc34)[nH]c(=O)c2c1C	44.9%	74.2%	39.7%	9.09% (active)	32.2%	24.5%	21.5%	1.89% (active)
O=C(/C=C/c1ccco1)Nc1ncc(Cc2cccc(C(F)(F)F)c2)s1	21.5%	8.55% (active)	-49.6% (active)	18.4%	12.9%	7.05% (active)	12.2%	4.7% (active)
COc1ccccc1NC(=O)N=Nc1c(O)[nH]c2ccccc12	68.6%	97.9%	91%	84.4%	59%	93%	94.4%	94.8%
O=C(O)c1ccc(-n2cc(/C=N/Nc3ccccc3)c(-c3ccc(F)cc3F)n2)cc1	35.4%	95.2%	45.9%	30.1%	41.6%	37.7%	81.1%	29.3%
O=C(Nc1ccc(Oc2cccc(F)c2)c(Cl)c1)c1cccnc1	33.5%	48.6%	1.64% (active)	25.8%	19.6%	33.7%	57.7%	29.3%
O=C(NNC(=O)c1ccc(NC(=O)c2ccccn2)cc1)Nc1ccc([N+](=O)[O-])cc1	99.2%	94.6%	106%	104%	95.7%	101%	109%	108%
Nc1ncc(-c2ccc3ncnc(Nc4cccc(Cl)c4)c3c2)cn1	-20.1% (active)	46.5%	55.6%	91.4%	24.2%	66.4%	60.5%	67.5%
O=[N+]([O-])c1ccc(O)cc1Br	96.8%	91.2%	100%	104%	92.9%	95.4%	103%	101%
CCc1ccc(CCCC(=O)O)cc1	98.8%	101%	103%	108%	93.6%	98.1%	117%	106%
COc1ccc2[nH]c(C(=O)N3CCN(C(=O)OCc4ccc5c(Cl)cc(Cl)c(O)c5n4)CC3)cc2c1	-57.5% (active)	-69.3% (active)	-91% (active)	-81.9% (active)	-55.7% (active)	-92.2% (active)	-86.7% (active)	-62.3% (active)
c1csc(-c2ccc(CNc3c4ccccc4nc4ccccc34)cc2)c1	71.9%	33.7%	-83.4% (active)	-72.2% (active)	-63% (active)	-82.6% (active)	-87.2% (active)	26.3%
O=C1/C(=C\c2ccc3nccnc3c2)SC(=S)N1CCc1ccc(O)cc1	50.4%	96.5%	93.2%	98.2%	41.9%	94.8%	117%	52.1%
